# “And” between values parts separate entries of the source, which are not always exact repeats. Equal values may be shown once. Records with an inconclusive call do not appear. Where a call stands in place of a potency, no number is given. The source made the active and inactive calls. The call rests on the fitted dose curve; in most records, active means well fitted inhibition curve with a large enough effect; inconclusive means small, poorly fitted or top-dose-only effect; inactive means flat fitted curve, though single readings scatter.
# Biological target: Glutathione peroxidase 1 (Homo sapiens) (UniProt P07203)
# Experiment: Primary qHTS Assay for Inhibitors of Recombinant Selenoprotein Glutathione Peroxidase 1 (GPX1) (AID 1845191); further: potency means the concentration at half of the fitted maximal effect
# Conditions: recombinant GPX1, GR-coupled NADPH fluorescence, 15 min; series mostly up to 48.8 µM
# In short: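 GR-coupled readout: NADPH consumption tracked by fluorescence, ex 340/em 450 nm, at t=0 and after 15 min at RT. Final mix 10 nM GPX1, 1 mM GSH, 0.5 mM CHP, 0.5 mM NADPH, 100 nM GR, 0.01% BSA, following 30 min enzyme–compound preincubation.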
# Further: nearly all actives have a fitted effect of over 65% in size.
# Glutathione peroxidase 1 (Homo sapiens), sequence (P07203 whole entry, looked up): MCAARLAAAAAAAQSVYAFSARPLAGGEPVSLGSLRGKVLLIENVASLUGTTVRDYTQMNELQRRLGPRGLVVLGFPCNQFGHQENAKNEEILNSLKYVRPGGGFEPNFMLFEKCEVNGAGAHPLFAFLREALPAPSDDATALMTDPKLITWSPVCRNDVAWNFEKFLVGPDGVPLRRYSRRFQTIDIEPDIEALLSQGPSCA
row,SMILES,Potency
1,CC(C)Nc1cc(C(F)(F)F)cc2nc(NC(=O)c3cccnc3)nn12,inactive
2,Cc1cn(-c2cc(NC(=O)c3ccc(C)c(Nc4nccc(-c5cccnc5)n4)c3)cc(C(F)(F)F)c2)cn1,inactive
3,c1nc2nc(Nc3ccc(N4CCOCC4)cc3)nc(NC3CCCCC3)c2[nH]1,inactive
4,Cc1c(Cn2c(C)nc3c(C(=O)O)cc(N4CCOCC4)cc32)cccc1C(F)(F)F,inactive
5,COc1ccc(-c2cc3c(C)nc(N)nc3n(C3CCC(OCCO)CC3)c2=O)cn1 (stereo not given),5.78 µM (active) and 16.1 µM (active)
6,CCCCCN(CCC12CC3CC(CC(C3)C1)C2)C(=O)NCCCc1ccncc1,inactive
7,COC(=O)Nc1ccc(-c2nc(N3CCOCC3)c3cnn(C4CCN(Cc5cccnc5)CC4)c3n2)cc1,inactive
8,Cc1cnc(Nc2ccc(F)cc2Cl)nc1-c1c[nH]c(C(=O)N[C@H](CO)c2cccc(Cl)c2)c1,inactive
9,NCC(=O)Nc1ccc(-n2nc(C(F)(F)F)cc2-c2ccc3c(ccc4ccccc43)c2)cc1,inactive
10,Cc1cn2cc(C(=O)N(C)CCO)cc(N[C@@H]3CCOc4cccc(C)c43)c2n1,inactive
11,CCc1c2c(nc3ccc(O)cc13)-c1cc3c(c(=O)n1C2)COC(=O)[C@]3(O)CC,inactive
12,Nc1nc(Nc2ccc(S(N)(=O)=O)cc2)nn1C(=O)c1c(F)cccc1F,inactive
13,C[C@@H]1COC(Nc2ccc3ncnc(Nc4ccc(OCc5nccs5)c(Cl)c4)c3c2)=N1,inactive
14,N#CCNC(=O)c1ccc(-c2ccnc(Nc3ccc(N4CCOCC4)cc3)n2)cc1,inactive
15,CC(=O)Nc1nc(C)c(-c2ccc(Cl)c(S(=O)(=O)NCCO)c2)s1,inactive
16,Clc1ccc2ncc(-c3cccc(NC4CNC4)n3)n2c1,inactive
17,COC(=O)Nc1nc2ccc(C(=O)c3ccc(F)cc3)cc2[nH]1,inactive
18,COc1cc2c(Oc3ccc(NC(=O)C4(C(=O)Nc5ccc(F)cc5)CC4)cc3F)ccnc2cc1OCCCN1CCOCC1,inactive

row,SMILES,Potency
1,Cc1cc(Nc2cc(CN3CCOCC3)c3nc(C)c(Cc4ccc(Cl)cc4F)n3n2)n[nH]1,inactive
2,CNc1nccc(-c2cccnc2Oc2cc(C(=O)Nc3cccc(C(F)(F)F)c3)ccc2C)n1,inactive
3,CC(C)c1nn(-c2c(Cl)cccc2Cl)c2nc(Cc3ccc(OCCO)cc3)[nH]c(=O)c12,inactive
4,CC1(O)CC(c2nc(-c3ccc4ccc(-c5ccccc5)nc4c3)c3c(N)nccn23)C1 (stereo not given),inactive
5,CC(=O)Nc1sc2c(c1-c1nc3ccccc3s1)CNC2,3.6 µM (active)
6,Cn1c2ccccc2c2c3c(c4c5ccccc5n(CCC#N)c4c21)CNC3=O,inactive
7,Clc1cccc(-c2nnnn2Cc2cccnc2)c1Cl,inactive
8,CC[C@@H]1C(=O)N(C)c2cnc(Nc3ccc(C(=O)NC4CCC(N5CCN(CC6CC6)CC5)CC4)cc3OC)nc2N1C(C)C (stereo not given in full),inactive
9,COc1cc2c(Oc3ccc4[nH]c(C)cc4c3F)ncnc2cc1OCCCN1CCCC1,inactive
10,CC(C)(C)c1cc(NC(=O)Nc2ccc(-c3cn4c(n3)sc3cc(OCCN5CCOCC5)ccc34)cc2)no1,inactive
11,C=CC(=O)N1CCC[C@@H](n2nc(-c3ccc(Oc4ccccc4)cc3)c3c(N)ncnc32)C1,inactive
12,CC(C)c1cnn2c(NCc3ccccc3)cc(N[C@@H](CO)[C@H](O)CO)nc12,inactive
13,Cc1[nH]nc2ccc(-c3cncc(OC[C@@H](N)Cc4ccccc4)c3)cc12,inactive
14,CCCCOc1c(C(=O)c2c(F)cc(C)cc2F)cnc2n[nH]cc12,inactive
15,COc1cccc2nc(-c3cccs3)nc(NN3C(=O)C=C(C)C3=O)c12,inactive
16,Cc1nc(N)ncc1-c1nc(N2CCOCC2)c2sc(C(C)(C)O)cc2n1,inactive
17,COc1cc(C)c(Sc2cnc(NC(=O)c3ccc(CNC(C)C(C)C)cc3)s2)cc1C(=O)N1CCN(C(C)=O)CC1 (stereo not given),inactive

# Biological target: Phospholipid hydroperoxide glutathione peroxidase GPX4 (Homo sapiens) (UniProt P36969)
# Experiment: Primary qHTS Assay for Inhibitors of Recombinant Selenoprotein Glutathione Peroxidase 4 (GPX4) (AID 1845192)
# Conditions: recombinant GPX4, GR-coupled NADPH fluorescence, 15 min; series mostly up to 50 µM
# In short: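 Steps: GPX4 plus compound, 30 min RT; add GR/GSH/NADPH master mix; start with cumene hydroperoxide; read 340/450 nm fluorescence at 0 and 15 min. Finals were 200 nM GPX4, 1 mM GSH, 0.5 mM CHP, 0.5 mM NADPH, 100 nM GR.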
# Phospholipid hydroperoxide glutathione peroxidase GPX4 (Homo sapiens), sequence (P36969 whole entry, looked up): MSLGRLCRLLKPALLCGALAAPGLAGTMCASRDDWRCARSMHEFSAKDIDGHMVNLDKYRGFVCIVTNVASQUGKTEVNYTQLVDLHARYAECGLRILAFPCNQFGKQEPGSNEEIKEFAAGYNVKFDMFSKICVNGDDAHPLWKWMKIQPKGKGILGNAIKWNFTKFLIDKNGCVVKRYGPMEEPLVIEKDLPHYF
row,SMILES,Potency
1,Cc1cn(-c2cc(NC(=O)c3ccc(C)c(Nc4nccc(-c5cccnc5)n4)c3)cc(C(F)(F)F)c2)cn1,inactive
2,c1nc2nc(Nc3ccc(N4CCOCC4)cc3)nc(NC3CCCCC3)c2[nH]1,inactive
3,Cc1c(Cn2c(C)nc3c(C(=O)O)cc(N4CCOCC4)cc32)cccc1C(F)(F)F,inactive
4,CCCCCN(CCC12CC3CC(CC(C3)C1)C2)C(=O)NCCCc1ccncc1,inactive
5,Cc1cn2cc(C(=O)N(C)CCO)cc(N[C@@H]3CCOc4cccc(C)c43)c2n1,inactive
6,CCc1c2c(nc3ccc(O)cc13)-c1cc3c(c(=O)n1C2)COC(=O)[C@]3(O)CC,inactive
7,Nc1nc(Nc2ccc(S(N)(=O)=O)cc2)nn1C(=O)c1c(F)cccc1F,inactive
8,N#CCNC(=O)c1ccc(-c2ccnc(Nc3ccc(N4CCOCC4)cc3)n2)cc1,inactive
9,CC(=O)Nc1nc(C)c(-c2ccc(Cl)c(S(=O)(=O)NCCO)c2)s1,inactive
10,Cc1cc(Nc2cc(CN3CCOCC3)c3nc(C)c(Cc4ccc(Cl)cc4F)n3n2)n[nH]1,inactive
11,CNc1nccc(-c2cccnc2Oc2cc(C(=O)Nc3cccc(C(F)(F)F)c3)ccc2C)n1,inactive
12,CC(C)c1nn(-c2c(Cl)cccc2Cl)c2nc(Cc3ccc(OCCO)cc3)[nH]c(=O)c12,inactive
13,Clc1cccc(-c2nnnn2Cc2cccnc2)c1Cl,inactive
14,COc1cc2c(Oc3ccc4[nH]c(C)cc4c3F)ncnc2cc1OCCCN1CCCC1,inactive
15,CC(C)(C)c1cc(NC(=O)Nc2ccc(-c3cn4c(n3)sc3cc(OCCN5CCOCC5)ccc34)cc2)no1,inactive

# — PubChem BioAssay (NCATS)
